# PubChem BioAssay AID2058 (Sanford-Burnham Center for Chemical Genomics, 2009)
# Among all 290,000 compounds or so, about 150 (0.052%) were called active. The list comes from a sample in which actives are over-represented; it also holds similar structures and randomly drawn compounds. Potency and affinity values are given separately. A number with no mark means an inactive call.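 Rule for the calls: active = inhibition of at least 50% with at least 30 cells and total cytoplasm GFP at most 10,000,000; inconclusive = under 30 cells or total GFP of 10,000,000 plus; inactive = the rest.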
# Molecular target: G-protein coupled receptor 35 (Homo sapiens) (UniProt Q9HC97)
# Assay: GPR35 antagonists blocking zaprinast-driven arrestin recruitment, primary screen, imaging, U2OS, beta-arrestin-GFP, zaprinast agonist (AID 2058)
# Settings: U2OS GPR35 beta-arrestin-GFP translocation imaging, zaprinast antagonism; at 10 µM; stronger effect = higher value
# G-protein coupled receptor 35 (Homo sapiens), sequence (Q9HC97 whole entry, looked up): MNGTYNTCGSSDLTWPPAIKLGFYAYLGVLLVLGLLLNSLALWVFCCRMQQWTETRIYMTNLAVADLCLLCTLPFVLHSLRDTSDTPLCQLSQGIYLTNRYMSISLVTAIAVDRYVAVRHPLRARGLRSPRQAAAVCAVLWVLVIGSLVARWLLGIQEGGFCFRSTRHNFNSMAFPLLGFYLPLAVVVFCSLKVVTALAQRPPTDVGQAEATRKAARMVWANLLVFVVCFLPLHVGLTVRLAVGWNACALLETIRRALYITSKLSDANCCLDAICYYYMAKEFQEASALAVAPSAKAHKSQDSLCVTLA
row,SMILES,inhibition
1,c1ccc2c(c1)[nH]c1cnccc12,-1.7%
2,CN1/C(=C\C=C\C2=[N+](C)c3ccc4ccccc4c3C2(C)C)C(C)(C)c2ccccc21,111% (active)
3,COc1cccc(-c2nn(Cc3ccccc3)cc2C(=O)O)c1,21.1%
4,COc1ccc(NC(=O)c2cn(CCC#N)nc2-c2cccc(Br)c2)cc1,-0.5%
5,CN1/C(=C\C=C2C(=O)NC(=O)NC2=O)C(C)(C)c2ccccc21,1.5%
6,Cc1nccc2c1[nH]c1ccccc12,2.3%
7,Clc1ccc(NC2=NCCCS2)cc1Cl,-7.1%
8,COc1cccc(C2CC3C(=O)C=CC2N3Cc2ccccc2)c1 (stereo not given),58.2% (active)
9,CCCNS(=O)(=O)c1ccc(OCC(=O)N2CCN(C)CC2)cc1,3.2%
10,Cc1ccc(C(=O)Nc2ccc(-n3ccnc3P(=O)(O)c3ccccc3)cc2)cc1,-2.7%
11,CCOc1ccc(Cl)cc1CNCCc1ccc(F)cc1,-1.9%
12,CN1/C(=C\C=Nc2ccccc2)C(C)(C)c2ccccc21,-7.9%
13,CCCCNC(=O)NC(C(N)=O)P(=O)(OCC)OCC (stereo not given),-6.8%
14,Cc1c2ccncc2c(C)c2c1[nH]c1ccccc12,57.9% (active)
15,COc1cccc(CN2CCCCC2c2cccnc2)c1 (stereo not given),11.2%
